Experimental data as given in PubChem BioAssay (NCI).
This is part of a sample that, as a whole, favours compounds with a hit. Of some 79,000 tested, about 15% had one in any assay. Values without a mark were called inactive. The source made the active and inactive calls. Rule as the data show it: active = growth inhibition above about 70%; inactive = the rest.

Assay: NCI Yeast Anticancer Drug Screen. Data for the mlh1 rad18 strain (AID 175)
Details: S. cerevisiae mlh1 rad18 strain growth inhibition, hits give high values
Description: Growth inhibition of yeast strains with defined genetic alterations is measured as a screen for potential anti-cancer activity. Selected strains with alterations in DNA damage repair or cell cycle control were exposed to compounds and growth inhibition was measured relative to vehicle treated controls. The strain used in this assay is mlh1 rad18

[1] = at 5.0 µM (retest, dose inferred, filed as 0.5)
[2] = at 50.0 µM (retest, dose inferred, filed as 5.0)

SMILES | growth inhibition [1] | growth inhibition [2] | growth inhibition (at 50.0 µM)
C/C(=N\NC(=S)NC1CCCC1)c1ccccn1 | 13% | 98% (active) | 91.5% (active)
O=S(=O)(N/N=C/c1cccc(Cl)c1)c1ccccc1 | 57% | 95% (active) | 96.8% (active)
CC(=O)N1C(=O)/C(=C\C(=O)c2ccc(Cl)cc2)c2ccccc21 | 80% (active) | 97% (active) | 80.7% (active)
COc1ccc(N2CN(C)CSC2=S)cc1 | 51% | 97% (active) | 56.4%
CC(=O)N1C(=O)/C(=C\C(=O)c2ccc([N+](=O)[O-])cc2)c2ccccc21 | 72% (active) | 98% (active) | 85.7% (active)
CC(=O)C1(O)Cc2c(O)c3c(c(O)c2C(OC2CC(N)C(O)C(C)O2)C1)C(=O)c1ccccc1C3=O (stereo not given) | -33% | 54% | –
COc1ccc(SCc2cc(OC)ccc2OC)cc1 | -16% | 67% | 21.3%
Nc1ccc(S(=O)(=O)Nc2ccc(Nc3c4ccccc4nc4ccccc34)cc2)cc1 | 0% | 19% | –
COc1cc(N(C)C)ccc1/C=C\c1ccnc2ccccc12 | -8% | 32% | 2.15%
Nc1cc(F)cc2c1-c1ccc(F)cc1C2 | -1% | 61% | 87.7% (active)
COc1ccc2c(c1)[nH]c1c(/C=C/c3ccccc3)nccc12 | 29% | 95% (active) | 89.5% (active)
O=C1CC(=O)N(C2CCCCC2)C(=O)N1c1ccccc1S(=O)(=O)Oc1ccccc1 | 61% | 100% (active) | 41.4%
CSc1s[s+]c(SC)c1-c1ccccc1 | 34% | 56% | 71.8% (active)
Cc1cc(N=C2C=CC(=[N+](C)C)C=C2)c(N)cc1N | 28% | 56% | 53.5%
